Sampled rows, rich in hits. Any-hit rate of the full collection: about 6.6%.
Gli-Sufu block: Gli-Sufu pathway antagonists, primary screen, luciferase luminescence, Sufu-KO-LIGHT cells, uHTS. inhibition, % at 5 µM. Sufu-KO-LIGHT fibroblasts, Gli luciferase reporter luminescence. 340,000 tested, 0.74% active;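 active = inhibition above about 55%, limit read from the data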;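 note: 0% = DMSO-treated cells and 100% = wells with medium but no cells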
MPTP block: mitochondrial permeability transition pore inhibitors, primary screen, biochemical, isolated mouse mitochondria, absorbance | Ca2+ swelling absorbance, 30 min | inhibition, % at 10 µM | 360,000 tested, 1.4% active | AID 602449, 2012;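 active = inhibition of 50% or more, scaled per plate between neutral and stimulator controls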;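 note: 0% = DMSO wells given calcium and 100% = 1 mM EGTA wells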
Beta apoptosis: inhibitors of cytokine-induced beta cell apoptosis, primary screen, luminescence; 300,000 tested, 0.8% active; AID 435005, 2010; INS-1E cytokine-induced death, ATP luminescence, 48 h; percent of positive-control rescue, neutral wells zero; protection from apoptosis, % (concentration not given with the values);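 active = Every replicate reaches about 75%, or at least half do and their mean reaches it too, limit read from the data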;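 note: 0% = cytokine-treated negative control wells and 100% = positive control rescue; higher means more ATP so stronger rescue from cytokine killing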
Mdm2 MdmX PPI: inhibitors of human Mdm2-MdmX association, primary screen, cell-based, luminescence, split luciferase, SaOS-2, uHTS; SaOS-2 split-luciferase Mdm2/MdmX complementation; inhibition, % at 8 µM; 330,000 tested, 3% active;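 active = inhibition of at least 50% at 8 µM in the primary screen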
Target sequence (O15151 whole entry, looked up): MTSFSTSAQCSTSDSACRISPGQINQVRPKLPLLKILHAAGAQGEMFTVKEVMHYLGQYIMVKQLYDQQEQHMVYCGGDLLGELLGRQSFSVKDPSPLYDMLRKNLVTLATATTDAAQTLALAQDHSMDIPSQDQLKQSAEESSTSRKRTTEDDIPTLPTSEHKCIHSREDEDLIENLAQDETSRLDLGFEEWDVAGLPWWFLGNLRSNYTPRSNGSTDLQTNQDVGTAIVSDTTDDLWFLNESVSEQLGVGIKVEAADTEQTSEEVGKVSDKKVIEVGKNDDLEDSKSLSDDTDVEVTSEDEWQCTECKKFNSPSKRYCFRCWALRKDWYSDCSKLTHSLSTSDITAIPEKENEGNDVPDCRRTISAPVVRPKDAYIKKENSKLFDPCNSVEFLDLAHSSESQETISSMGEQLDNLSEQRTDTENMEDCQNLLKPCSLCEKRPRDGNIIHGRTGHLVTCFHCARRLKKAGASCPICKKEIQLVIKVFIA
Target sequence (Q00987 whole entry, looked up): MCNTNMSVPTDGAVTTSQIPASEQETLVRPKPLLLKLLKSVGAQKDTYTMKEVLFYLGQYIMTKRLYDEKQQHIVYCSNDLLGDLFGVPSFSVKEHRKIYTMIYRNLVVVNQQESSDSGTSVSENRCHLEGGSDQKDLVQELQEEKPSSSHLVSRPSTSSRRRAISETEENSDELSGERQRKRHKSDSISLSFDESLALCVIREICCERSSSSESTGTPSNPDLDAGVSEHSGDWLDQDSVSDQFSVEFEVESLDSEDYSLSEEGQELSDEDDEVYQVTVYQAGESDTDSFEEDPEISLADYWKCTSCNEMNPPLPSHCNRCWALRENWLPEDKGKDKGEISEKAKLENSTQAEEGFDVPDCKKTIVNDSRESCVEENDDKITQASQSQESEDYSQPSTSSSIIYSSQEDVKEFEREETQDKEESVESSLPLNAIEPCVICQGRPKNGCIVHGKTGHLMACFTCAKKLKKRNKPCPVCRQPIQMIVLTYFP
NR3A LBD binder: binders of NR3A ligand-binding domain, primary screen, biophysical, differential scanning fluorimetry, uHTS; 340,000 tested, 2.5% active; Glutamate receptor ionotropic, NMDA 3A (GRIN3A) ligand-binding domain; AID 1259313, 2017; NR3A LBD differential scanning fluorimetry, Tm shift; 0% = protein alone, 100% = glycine-bound protein; Tm shift relative to glycine control, % at 25 µM;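 active = melting temperature shift of at least 10% of the positive control shift, at one fixed dose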
CSC inhib: cancer stem cell viability inhibitors, primary screen, luminescence | cancer stem cell-like cells viability | inhibition, % at 7.5 µM | 300,000 tested, 1.1% active; in the data active = inhibition above about 75%; tested in HMLE shEcad cells
Mdm2-MdmX conf: Mdm2-MdmX complex disruptors, retested hits, confirmation, luminescence, single concentration; shares compounds with Mdm2 MdmX PPI; Mdm2-MdmX binding, luminescent assay; inhibition, % at 8 µM; 10,000 tested, 55% active; AID 489028, 2010; in the data active = inhibition above about 40%
FLuc counter: full-length luciferase signal inhibition, confirmation, counter-screen for Mdm2/MdmX interaction inhibitor project, cell-based, single concentration, SaOS-2; inhibition, % at 8 µM; shares compounds with Mdm2 MdmX PPI; SaOS-2 full-length luciferase counterscreen, luminescence; AID 504607, 2011; 6,200 tested, 77% active;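 active = mean inhibition at 8 µM reaching about 37%, which flags the compound as non-specific, limit read from the data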;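 note: p53-null SaOS-2 cells with luciferase driven by a doxycycline-inducible promoter; compound on cells about two nights before reading with doxycycline added after day one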
* marks the source's active call; other numbers are inactive results; / = no result shown.

SMILES | Gli-Sufu block | MPTP block | Beta apoptosis | Mdm2 MdmX PPI | NR3A LBD binder | CSC inhib | Mdm2-MdmX conf | FLuc counter
O=c1[nH]cc(N(CCO)CCO)c(=O)[nH]1 | 7 | 0 | -3 | 2 | 1 | -11 | / | /
COc1ccc(C(=O)N2CCN(CCCc3ccccc3)CC2)cc1OC | 15 | 0 | 1 | -23 | -2 | 9 | / | /
Cc1cc2nc(C3CCCN(C(=S)Nc4ccccc4)C3)[nH]c2cc1C (stereo not given) | 0 | 3 | 10 | 51* | / | -9 | -13 | /
CC1CN(c2nc(-c3ccc(Br)cc3)nnc2-c2ccccc2)CC(C)N1 (stereo not given) | 13 | 8 | 9 | 81* | 0 | 36 | 54* | 52*
O=C1C2C3C=CC(C3)C2C(=O)N1c1cccc(-c2nc3ccccc3o2)c1 (stereo not given) | 15 | -5 | -6 | 17 | 0 | -8 | / | /
CCCCC(=O)/C=C/n1c(=S)oc2ccccc21 | -18 | 1 | 10 | 100* | 0 | 16 | 33 | /
CC(C)Cn1c(=O)c(C(=O)Nc2ccccc2S(N)(=O)=O)c(O)c2ccccc21 | 0 | -3 | 6 | 63* | -1 | 54 | 60* | 26
O=C(OCc1ccccc1)N1CCCC2CC1c1ccccc12 (stereo not given) | / | -1 | / | / | / | / | / | /
CC1CCCCC12NC(=O)N(CC(=O)OCC(=O)c1ccc(OC(F)F)cc1OC(F)F)C2=O (stereo not given) | 1 | 0 | -3 | 3 | 5 | -9 | / | /
CCN(CC)CCN(C(=O)c1cc2c(ccc3ccccc32)oc1=O)c1nc2cc3c(cc2s1)OCCO3 | 28 | 2 | 102* | 100* | 1 | 91* | 33 | /
O=C(NNc1cccc(Cl)n1)c1ccccc1CC[N+](=O)[O-] | 0 | 0 | 1 | 92* | -1 | -2 | -9 | /
CC(C)(C)c1ccc(C(=O)NCC(=O)OCc2ccc([N+](=O)[O-])cc2)cc1 | -4 | 7 | -21 | -16 | -11 | -19 | / | /
Cc1nn(CC(=O)NCc2ccccc2)c(=O)c2ccccc12 | 2 | 0 | 0 | -16 | -1 | / | / | /
CCNC(=S)NCc1ccc(Cl)cc1 | -8 | -2 | -4 | 6 | 2 | -6 | / | /
CCCCCCCCCCC(=O)Nc1cccnc1 | / | / | -1 | 21 | / | -5 | / | /
COc1ccc(C=C2c3ccccc3C(=O)c3ccccc32)c(OC)c1 | / | 4 | 8 | 66* | / | -10 | 57* | 97*
COc1ccc(-c2nn(-c3ccccc3)cc2C(=O)O)cc1 | 0 | 0 | -3 | 12 | -2 | -5 | / | /
O=C(COC(=O)CNC(=O)c1ccc(Cl)c([N+](=O)[O-])c1)NC(=O)c1ccccc1 | 2 | -1 | 1 | 6 | -32 | 20 | / | /
O=c1c(Cl)c(Cl)cnn1Cc1ccc(F)cc1 | -4 | 0 | 112* | 93* | 1 | -23 | 35 | /
O=C(Nc1c(-c2ccccc2)nc2ccccn12)c1ccccc1F | 10 | -1 | 2 | -14 | -1 | -8 | / | /
Cc1cc(C)cc(NC(=O)CSc2ccc(-c3ccccn3)nn2)c1 | 13 | 0 | 24 | 68* | 2 | 96* | 68* | 32
CC[C@H]1CN2CCc3cc(OC)c(OC)cc3C2C[C@@H]1C[C@H]1NCCc2cc(OC)c(OC)cc21 (stereo not given in full) | 65* | / | / | 97* | -5 | / | 99* | 51*
COc1ccc(CNC(=O)CN(Cc2ccccc2)C(=O)CCC(=O)Nc2nccs2)cc1 | -13 | 0 | -2 | -3 | 0 | 10 | / | /

Compound activity from PubChem BioAssay.
